Holding throughout (assay): glycan array binding signal (z-score within array); higher = stronger binding
Holding throughout (details): glycan notation: IUPAC condensed, linker removed

The target of one test is Fuc(a1-2)Gal(b1-3)GlcNAc. The method in brief: (§1)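 Arrays were curated from the Consortium for Functional Glycomics database, 3228 in total, and kept only where the protein sequence was available. Binding is expressed as a within-array Z-score. This score was averaged across arrays of the same protein sequence at different concentrations or buffers and across linkers, and negative values can be read as non-binding.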

For test [1], the target named is Fuc(a1-2)Gal(b1-3)[Fuc(a1-4)]GlcNAc. The method in brief: as §1
For the next test, the target named is Fuc(a1-2)Gal(b1-4)GlcNAc. Summed up:
as §1

Test [2] has as its target Fuc(a1-2)[Gal(a1-4)]Gal(b1-4)GlcNAc. The method in brief: as §1
The target in test [3] is Fuc(a1-2)[GalNAc(a1-4)]Gal(b1-4)GlcNAc. Summed up: as §1
Another test has as its target Gal(a1-3)Gal(b1-4)GlcNAc. The method in brief: as §1
The target in another test is Gal(a1-4)GlcNAc. The method in brief: as §1
For the next test, the target named is Gal4S(b1-4)GlcNAc. The method in brief: as §1
In the next test the target is GalNAc(a1-3)Gal. Summed up:
as §1

The target of another test is Glc(a1-4)Glc. The method in brief:
as §1

The target of test [4] is GlcNAc(a1-6)Gal(b1-4)GlcNAc. The method in brief:
as §1

For another test, the target named is Kdn(a2-3)Gal(b1-4)GlcNAc. Summed up:
as §1

A further test concerns the target Man(a1-2)Man(a1-3)Man. The method in brief: as §1
The next test concerns the target Man(a1-3)[Man(a1-6)]Man. The method in brief: as §1
Test [5] concerns the target Man(a1-3)[Man(a1-6)]Man(b1-4)GlcNAc(b1-4)GlcNAc. Summed up:
as §1

Test [6] deals with Neu5Ac(a2-3)Gal(b1-4)GlcNAc(b1-3)Gal(b1-4)GlcNAc. Summed up: as §1
Test [7] deals with Neu5Ac(a2-8)Neu5Ac(a2-3)[GalNAc(b1-4)]Gal(b1-4)Glc. Summed up: as §1
Test [8] addresses Neu5Ac(a2-8)Neu5Ac(a2-8)Neu5Ac. Summed up: as §1
In test [9] the target is Neu5Ac9Ac(a2-6)Gal(b1-4)GlcNAc. Summed up: as §1

The sample as a whole holds a higher share of the strongest signals than the screen did.

B1: CV-IIL (Chromobacterium violaceum) (protein)
chain: AQQGVFTLPARINFGVTVLVNSAATQHVEIFVDNEPRAAFSGVGTGDNNLGTKVINSGSGNVRVQITANGRQSDLVSSQLVLANKLNLAVVGSEDGTDMDYNDSIVILNWPLG
As to B1, the “glycan array binding signal (z-score)” value in the test with Fuc(a1-2)Gal(b1-3)GlcNAc was 2.67; in test [1], 2.2; in the test with Fuc(a1-2)Gal(b1-4)GlcNAc, 2.98; in test [2] it was 1.68; in [3], 1.2; with Gal(a1-3)Gal(b1-4)GlcNAc, -0.501. The “glycan array binding signal (z-score)” value with Gal(a1-4)GlcNAc is -0.501; in the test with Gal4S(b1-4)GlcNAc, -0.501; in the test with GalNAc(a1-3)Gal, -0.502; in the test with Glc(a1-4)Glc it was -0.49; in [4], -0.501; in the test with Kdn(a2-3)Gal(b1-4)GlcNAc, -0.502. The “glycan array binding signal (z-score)” value with Man(a1-2)Man(a1-3)Man is 1.55; in the test with Man(a1-3)[Man(a1-6)]Man it was 2.82; in test [5], 2.82; in test [6] it was -0.498; in test [7] it was -0.501; in test [8], -0.501. For the same molecule, the “glycan array binding signal (z-score)” value in test [9] is -0.502.

For the origin of these results see the supplement of paper PMC8728848.
